MCF10A rereplic – inducers of DNA re-replication in MCF 10A breast cells | Potency, µM (highest dose often 46.1 µM), inactives show at the highest dose activity, positive = re-replication, actives largely listed as activators | 2.9% of 350,000 active | MCF 10A DNA re-replication, Hoechst nuclear intensity, 48 h; note: % of control where 0% means no effect; nearly all actives have a fitted effect of over 50% in size
KB-V1 MDR tox – kills drug-selected multidrug resistant KB-V1 cells; KB-V1 MDR cells viability, CellTiter-Glo, 72 h; Potency, µM (series often up to 46.1 µM), actives largely listed as cytotoxic; 3.4% of 400,000 active; AID 1347076; note: % is set by controls: 0 for no effect and ±100 for the full control effect; nearly all actives have a fitted effect of over 60% in size
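KB-V1 MDR subline cells in DMEM (phenol-red free, 10% FBS) exposed to compounds in qHTS concentration series for 72 h at 37 degrees C. Viability read by CellTiter-Glo luminescence; concentration-effect curves fitted after normalization and correction.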
SW480 rerep – inducers of DNA re-replication in SW480 colon cancer cells; SW480 DNA re-replication, Hoechst DNA content imaging, 48 h; Potency, µM (series often up to 46.1 µM), for inactives: at the highest dose re-replication activation, actives largely listed as activators; 1.8% of 340,000 active; AID 624297; note: % of control where 0% means no effect; nearly all actives have a fitted effect of over 55% in size
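SW480 cells exposed to compounds for 48 hr at 37 C, 5% CO2, then Hoechst-stained 40 min. Nuclear DNA content imaged by fluorescence scanning (405 nm excitation, 500-530 nm emission); re-replication scored as increased high-intensity nuclei.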
HT1080-NT tox – kills 2HG-producing HT-1080-NT fibrosarcoma cells; AID 686970; 1.6% of 360,000 active; HT-1080-NT fibrosarcoma viability, CellTiter-Glo ATP luminescence, 48 h; Potency, µM (top dose mostly 46.1 µM), for the others: at the top dose activity, negative = less viability, hits mostly cytotoxic;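 note: NT is the 2HG producing partner of a matched IDH1 knockdown line; 0% = DMSO-treated cells and -100% = media-only wells without cells; nearly all actives have a fitted effect of over 55% in size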
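HT-1080-NT fibrosarcoma cells (2HG-overproducing), 750 cells/well in RPMI with 5% FBS, dosed after 2 h and incubated 48 h at 37C. CellTiter-Glo luminescence normalized to DMSO and no-cell wells; concentration-response curves fitted and classed.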
KB-3-1 cytotox – KB-3-1 parental cell cytotoxicity | 1.4% of 400,000 active | KB-3-1 viability, CellTiter-Glo ATP luminescence, 72 h | AID 1347075 | Potency, µM (highest dose often 46.1 µM), actives largely listed as cytotoxic; note: % is set by controls: 0 for no effect and ±100 for the full control effect; nearly all actives have a fitted effect of over 60% in size
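Using CellTiter-Glo luminescence, growth of non-resistant KB-3-1 adenocarcinoma cells is assessed 72 h after pin-tool compound addition at 37 °C. Normalized responses across the concentration series yield fitted curves.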
HT1080 IDH1KD tx – HT-1080 IDH1 knockdown cell toxicity (counter line); HT-1080 IDH1 knockdown viability, ATP luminescence, 48 h; Potency, µM (top dose mostly 46.1 µM), for inactives: at the highest dose activity, negative = toxicity, actives largely listed as cytotoxic; 2% of 360,000 active;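 note: 0% = DMSO wells and -100% = cell-free medium wells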
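In this qHTS, HT-1080 cells depleted of IDH1 are exposed for 48 h at 37 °C to compound titrations. Toxicity is scored from CellTiter-Glo luminescence, with DMSO as full viability and medium alone as none.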
Active calls of the source: *; i = inactive; u = inconclusive; x = no result shown; ! = not active in a repeat; [ ] = remark or other dose. Shown are actives, neighbours in structure and some others; about 7.9% of the full set was active somewhere. Calls come from the whole dose curve; as a rule, active = well fitted curve in the direction sought with a large enough effect; inconclusive = small, poorly fitted or top-dose-only effect, or another doubt; inactive = no such curve, though single readings can be large; an effect the other way counts as inactive or inconclusive. Potency is the fitted concentration of half-maximal effect.

SMILES	MCF10A rereplic	KB-V1 MDR tox	SW480 rerep	HT1080-NT tox	KB-3-1 cytotox	HT1080 IDH1KD tx
CSc1nc2ccc(S(=O)(=O)NC3CCCCC3)cc2s1	2%	16µM*	-9%	0%	u	-2%
COc1cccc(N2CCN(C(=O)Cn3ncc4c3-c3ccccc3OC4)CC2)c1	x	i	x	x	i	x
CC(=O)N/C(=C/c1ccccc1)c1sc2ccccc2[n+]1CCCCI	x	i	x	x	i	x
Cc1ccc(C(=O)Nc2ccc(-c3nc4ccccc4[nH]3)cc2)cc1Br	x	i	x	x	i	x
Cc1ccc(C(=O)N(CN2CCCC2=O)c2ccc(F)cc2)cc1C	3%	18µM*	-13%	23%	i	0%
Cc1ccc(C2C3=C(NCCN=C3c3ccccc3)C(=O)N2c2ccccc2)cc1 (configuration not stated)	2%	i	u	11µM*	i	u
CCc1nnc(NC(=O)CCC(=O)NCc2ccc(OC)cc2)s1	2%	i	-22%	0%	i	10%
Cc1ccc2oc(=O)cc(CN3CCN(C/C=C/c4ccccc4)CC3)c2c1	-2%	i	-32%	0%	i	10%
CCOC(=O)c1cc(Br)c(=O)n2ccccc12	-2%	15µM*	-5%	7%	i	10%
Cc1ccccc1Cn1cc(S(=O)(=O)CC(=O)Nc2nccs2)c2ccccc21	-25%	16µM*	0%	u	u	-22%
O=C(Nc1nnc(-c2ccccc2Cl)o1)c1ccc(S(=O)(=O)N2CCCCCC2)cc1	4µM*	8.2µM*	u	4.1µM*	u	8.2µM*
Cc1ccc2oc(-c3cccc(NC(=O)COc4ccc(Cl)cc4)c3C)nc2c1	x	i	x	x	i	x
CC(C)(O)C#Cc1ccc([C@@H]2C[C@H]3CN(c4ccccc4)C(=O)[C@]34CCCN24)s1	u	i	8.2µM*	-23%	u	u
CCOc1ccccc1C(=O)N(Cc1cccs1)c1ccc(Cl)cc1	x	i	x	x	u	x
Cc1cc(C)cc(N2C(N)=NC(N)=NC2c2ccccc2F)c1 (configuration not stated)	4%	16µM*	u	-7%	u	u
O=[N+]([O-])c1cccc(S(=O)(=O)N2CCN(c3nc(-c4cccs4)nc4ccccc34)CC2)c1	x	i	x	x	i	x
CSc1cccc(Nc2cc(C(=O)NCCCN(C)c3ccccc3)c3ccccc3n2)c1	x	i	x	x	i	x
COc1cc(-c2nc3ccc(C)cn3c2NCc2ccccc2)ccc1-c1cccc(Cl)c1	u	i	u	u	i	-11%
Nn1c(SCc2c(F)cccc2F)nnc1-c1ccccn1	2%	i	7.3µM*	14%	i	30%
COc1ccc(S(=O)(=O)N2CCN(Cc3nc4ccc(C)cc4o3)CC2)cc1Cl	x	i	x	x	i	x
O=C(/C=C/c1ccccc1)CC(O)(c1ccccc1)C(F)(F)C(F)F (configuration not stated)	-5%	u	1%	16µM*	i	13µM*
Cc1ccc(CCNC(=O)c2sc3ncccc3c2-n2cccc2)cc1	x	i	x	x	i	x
Cc1ccc(S(=O)(=O)N2CCCC(C)C2)cc1 (configuration not stated)	7%	i	-4%	3%	i	2%
Cc1ccccc1Cn1c(Oc2ccccc2F)nc2c1c(=O)n(C)c(=O)n2C	x	i	x	x	i	x
O=C(NCc1ccccc1Cl)c1cnc2sc(N3CCOCC3)nn2c1=O	x	i	x	x	i	x
SMILES	MCF10A rereplic	KB-V1 MDR tox	SW480 rerep	HT1080-NT tox	KB-3-1 cytotox	HT1080 IDH1KD tx
Cc1nc(SCC(=O)NCC2CCCO2)c2c3c(sc2n1)CCCC3 (configuration not stated)	2%	u	1%	-3%	i	-1%
CCc1nnc(NC(=O)CN2CCN(Cc3ccccc3C)CC2)s1	1%	i	4%	12%	i	0%
O=C(Nc1ccc2oc(Cc3ccc(Cl)cc3)nc2c1)c1cccnc1	u	u	16µM*	u	i	-12%
COc1ccc(C2c3c(ncn(Cc4ccco4)c3=N)Oc3ccc4ccccc4c32)cc1 (configuration not stated)	u	u	u	21µM*	u	u
CCOc1ccc(C(=O)N2CCC(c3nnc(-c4ccccc4OC)o3)CC2)cc1	x	i	x	x	i	x
CC(NC(=O)CSc1nc(-c2ccccc2F)nc2cc(=O)[nH]n12)c1nc2ccccc2n1C (configuration not stated)	x	u	x	x	i	x
CCNC(=O)C1(C)CCCN1C(=O)c1ccc2c(c1)OCO2 (configuration not stated)	x	i	x	21%	i	7%
O=C(NCCc1ccc(Cl)cc1)c1cccn1-c1nnc(N2CCCC2)s1	x	i	x	x	i	x
OCCN1CCN(CC#CCC(c2ccccc2)c2ccccc2)CC1	30%	i	-16%	-14%	i	-4%
Cc1ccc(C(=O)CSc2nnc(CNc3ccc(C)cc3C)n2Cc2ccco2)cc1	u	u	12%	u	u	u
NC(=O)C1CCN(Cc2nc3cc(Cl)ccc3c(=O)[nH]2)CC1	21µM*	i	0%	21µM*	u	18µM*
CCN1C(=O)c2cccc3c(S(=O)(=O)NCCCN4CCOCC4)ccc1c23	24%	i	-13%	9%	i	2%
CCOC(=O)/C(=C\c1ccc(Cl)cc1)c1nc2sc(C)c(C)c2c(=O)[nH]1	5.2µM*	u	u	10µM*	u	12µM*
Cc1[nH]c2ccccc2c1C(C#N)(C#N)C1C(=O)c2ccccc2C1=O	u	i	153%	18µM*	i	26µM*
CCOC(=O)c1cc(C#N)c(Oc2ccc(F)cc2)nc1-c1ccccc1	13%	9.2µM*	-4%	-6%	i	-11%
CCCCC(=O)Nc1cccc(NC(=O)c2ccc(Br)o2)c1	-1%	12µM*	1%	3%	i	3%
CCOC(=O)c1cccc(-n2cccc2/C=C2\NC(=O)N(CC(=O)O)C2=O)c1	u	i	-4%	x	i	x
CNC1=CC(=O)CC(c2ccccc2)C1 (configuration not stated)	u	i	u	-4%	i	-2%
COc1ccc(-c2cc(=Nc3ccc(C(=O)O)cc3)c3cc(C)ccc3o2)cc1	13%	i	-5%	-5%	i	-29%
CC(=O)Nc1cncc(-c2ccccc2F)n1	x	i	x	26%	i	22%
COc1ccc(CNC(=O)c2cc3ccccn3n2)cc1OC	x	u	x	x	i	x
COc1cc(-c2noc(C)c2C#Cc2nccn2C)cc(OC)c1OC	16µM*	4.6µM*!	u	u	9.2µM*!	u
